Publication PMC11006913
Numbering of substitutions follows the chain as printed.

Key:
Assay in all cases: PBM; 200 nM protein, PBS
Conditions in all cases: dsDNA, one strand shown
PRRX1 [1] = molecular target: PRRX1 (Homo sapiens, UniProt P54821 80-166, F113S)
PRRX1 [2] = molecular target: PRRX1 (Homo sapiens, UniProt P54821 80-166)
SIX6 [3] = molecular target: T1, SIX6 (Homo sapiens, UniProt O95475 114-200, T165P)
T1 sequence: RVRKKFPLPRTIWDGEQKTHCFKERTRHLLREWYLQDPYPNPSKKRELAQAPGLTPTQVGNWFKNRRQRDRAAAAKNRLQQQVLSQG

SIX6 [4] = molecular target: T2, SIX6 (Homo sapiens, UniProt O95475 114-200, H141N)
T2 sequence: T1 sequence with H28N, P52T

SIX6 [5] = molecular target: T3, SIX6 (Homo sapiens, UniProt O95475 114-200, T165A)
T3 sequence: T1 sequence with P52A

SIX6 [6] = molecular target: T4, SIX6 (Homo sapiens, UniProt O95475 114-200, T165G)
T4 sequence: T1 sequence with P52G

SIX6 [7] = molecular target: T5, SIX6 (Homo sapiens, UniProt O95475 114-200, L167V)
T5 sequence: T1 sequence with P52T, L54V

SIX6 [8] = molecular target: T6, SIX6 (Homo sapiens, UniProt O95475 114-200, T139Q)
T6 sequence: T1 sequence with T26Q, P52T

SIX6 [9] = molecular target: T7, SIX6 (Homo sapiens, UniProt O95475 114-200)
T7 sequence: T1 sequence with P52T

SIX6 [10] = molecular target: T8, SIX6 (Homo sapiens, UniProt O95475 114-200, T165I)
T8 sequence: T1 sequence with P52I

SIX6 [11] = molecular target: T9, SIX6 (Homo sapiens, UniProt O95475 114-200, L167M)
T9 sequence: T1 sequence with P52T, L54M

VENTX = molecular target: T10, VENTX (Homo sapiens, UniProt O95231 78-163, Y115F)
T10 sequence: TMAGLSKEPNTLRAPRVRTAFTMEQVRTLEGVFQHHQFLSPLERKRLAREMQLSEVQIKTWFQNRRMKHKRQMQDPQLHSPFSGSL

PAX4 = molecular target: T11, PAX4 (Homo sapiens, UniProt O43316 9-242)
T11 sequence: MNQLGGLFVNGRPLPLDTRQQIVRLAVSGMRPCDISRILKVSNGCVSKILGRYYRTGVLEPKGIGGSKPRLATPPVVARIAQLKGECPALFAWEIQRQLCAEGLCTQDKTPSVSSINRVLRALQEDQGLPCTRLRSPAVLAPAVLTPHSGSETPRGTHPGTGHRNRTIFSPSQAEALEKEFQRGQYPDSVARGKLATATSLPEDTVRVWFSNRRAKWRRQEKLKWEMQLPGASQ

HOXB6 [12] = molecular target: HOXB6 (Homo sapiens, UniProt P17509 132-218, K202E)
HOXA4 = HOXA4 (Homo sapiens, UniProt Q00056 201-287, R217L)
HOXB6 [13] = molecular target: HOXB6 (Homo sapiens, UniProt P17509 132-218)
Sequence of HOXB6 (Homo sapiens, UniProt P17509 132-218) (P17509 132-218): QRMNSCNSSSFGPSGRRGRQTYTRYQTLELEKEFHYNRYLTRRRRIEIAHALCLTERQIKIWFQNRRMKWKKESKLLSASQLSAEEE

Sequence of PRRX1 (Homo sapiens, UniProt P54821 80-166) (P54821 80-166): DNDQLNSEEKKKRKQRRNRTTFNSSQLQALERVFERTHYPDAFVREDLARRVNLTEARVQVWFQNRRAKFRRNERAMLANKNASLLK
Sequence of PRRX1 (Homo sapiens, UniProt P54821 80-166, F113S) (P54821 80-166 F113S): as the sequence (P54821 80-166) above, with F34S counted along it
Sequence of HOXA4 (Q00056 201-287 R217L): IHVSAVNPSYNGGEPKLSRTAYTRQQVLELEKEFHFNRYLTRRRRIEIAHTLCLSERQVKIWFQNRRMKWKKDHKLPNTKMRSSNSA
Sequence of HOXB6 (Homo sapiens, UniProt P17509 132-218, K202E) (P17509 132-218 K202E): as the sequence (P17509 132-218) above, with K71E counted along it

CCGGGGTC
binding signal (PRRX1 [1]): 9.27 upbm affinity estimate (log intensity, higher = more binding, comparable within an allelic series) | binding signal (PRRX1 [2]): 9.54 upbm affinity estimate (log intensity, higher = more binding, comparable within an allelic series)

CCGGATCG
binding signal (SIX6 [3]): 9.19 upbm affinity estimate (log intensity, higher = more binding, comparable within an allelic series)

GGGATCCA
binding signal (SIX6 [3]): 9.27 upbm affinity estimate (log intensity, higher = more binding, comparable within an allelic series)

CTGGATCC
binding signal (SIX6 [3]): 9.18 upbm affinity estimate (log intensity, higher = more binding, comparable within an allelic series)

AGGGGATC
binding signal (SIX6 [3]): 9.22 upbm affinity estimate (log intensity, higher = more binding, comparable within an allelic series)

CCAAGACG
binding signal (PRRX1 [1]): 9.45 upbm affinity estimate (log intensity, higher = more binding, comparable within an allelic series) | binding signal (PRRX1 [2]): 9.18 upbm affinity estimate (log intensity, higher = more binding, comparable within an allelic series)

GATCCCCA
binding signal (SIX6 [3]): 9.34 upbm affinity estimate (log intensity, higher = more binding, comparable within an allelic series)

ACTACAAT
binding signal (SIX6 [3]): 10.1 upbm affinity estimate (log intensity, higher = more binding, comparable within an allelic series)

GCTATCAC
binding signal (SIX6 [3]): 9.24 upbm affinity estimate (log intensity, higher = more binding, comparable within an allelic series)

CTGATACA
binding signal (SIX6 [4]): 11 upbm affinity estimate (log intensity, higher = more binding, comparable within an allelic series) | binding signal (SIX6 [5]): 11 upbm affinity estimate (log intensity, higher = more binding, comparable within an allelic series)

GCGATCCC
binding signal (SIX6 [3]): 9.24 upbm affinity estimate (log intensity, higher = more binding, comparable within an allelic series)

CGCGGATC
binding signal (SIX6 [3]): 9.18 upbm affinity estimate (log intensity, higher = more binding, comparable within an allelic series)

CATATCAC
binding signal (SIX6 [4]): 11.1 upbm affinity estimate (log intensity, higher = more binding, comparable within an allelic series) | binding signal (SIX6 [6]): 11.1 upbm affinity estimate (log intensity, higher = more binding, comparable within an allelic series) | binding signal (SIX6 [5]): 11 upbm affinity estimate (log intensity, higher = more binding, comparable within an allelic series) | binding signal (SIX6 [7]): 10.9 upbm affinity estimate (log intensity, higher = more binding, comparable within an allelic series)

AGGGATCG
binding signal (SIX6 [3]): 9.2 upbm affinity estimate (log intensity, higher = more binding, comparable within an allelic series)

CGATACAC
binding signal (SIX6 [4]): 11.1 upbm affinity estimate (log intensity, higher = more binding, comparable within an allelic series) | binding signal (SIX6 [8]): 11.2 upbm affinity estimate (log intensity, higher = more binding, comparable within an allelic series) | binding signal (SIX6 [5]): 11 upbm affinity estimate (log intensity, higher = more binding, comparable within an allelic series)

GCCGATAC
binding signal (SIX6 [3]): 9.22 upbm affinity estimate (log intensity, higher = more binding, comparable within an allelic series)

AATGAGGG
binding signal (PRRX1 [1]): 9.96 upbm affinity estimate (log intensity, higher = more binding, comparable within an allelic series) | binding signal (PRRX1 [2]): 11.2 upbm affinity estimate (log intensity, higher = more binding, comparable within an allelic series)

AACGATAC
binding signal (SIX6 [4]): 11.1 upbm affinity estimate (log intensity, higher = more binding, comparable within an allelic series) | binding signal (SIX6 [6]): 11.2 upbm affinity estimate (log intensity, higher = more binding, comparable within an allelic series) | binding signal (SIX6 [8]): 11.2 upbm affinity estimate (log intensity, higher = more binding, comparable within an allelic series) | binding signal (SIX6 [5]): 11 upbm affinity estimate (log intensity, higher = more binding, comparable within an allelic series) | binding signal (SIX6 [7]): 10.9 upbm affinity estimate (log intensity, higher = more binding, comparable within an allelic series)

CAGGATCA
binding signal (SIX6 [3]): 9.29 upbm affinity estimate (log intensity, higher = more binding, comparable within an allelic series)

CCGGATAC
binding signal (SIX6 [3]): 9.26 upbm affinity estimate (log intensity, higher = more binding, comparable within an allelic series)

CCCGATAC
binding signal (SIX6 [3]): 9.17 upbm affinity estimate (log intensity, higher = more binding, comparable within an allelic series)

CGGATCAG
binding signal (SIX6 [3]): 9.26 upbm affinity estimate (log intensity, higher = more binding, comparable within an allelic series)

GGATCCGA
binding signal (SIX6 [3]): 9.08 upbm affinity estimate (log intensity, higher = more binding, comparable within an allelic series)

CCGATCCG
binding signal (SIX6 [3]): 9.19 upbm affinity estimate (log intensity, higher = more binding, comparable within an allelic series)

ACCGGATC
binding signal (SIX6 [3]): 9.31 upbm affinity estimate (log intensity, higher = more binding, comparable within an allelic series)

CGGATACC
binding signal (SIX6 [3]): 9.26 upbm affinity estimate (log intensity, higher = more binding, comparable within an allelic series)

CCGATACG
binding signal (SIX6 [3]): 9.12 upbm affinity estimate (log intensity, higher = more binding, comparable within an allelic series)

GATATGGC
binding signal (SIX6 [3]): 9.27 upbm affinity estimate (log intensity, higher = more binding, comparable within an allelic series)

CCGGATCA
binding signal (SIX6 [3]): 9.33 upbm affinity estimate (log intensity, higher = more binding, comparable within an allelic series)

AAGGATCC
binding signal (SIX6 [3]): 9.15 upbm affinity estimate (log intensity, higher = more binding, comparable within an allelic series)

CATAACAC
binding signal (SIX6 [4]): 10 upbm affinity estimate (log intensity, higher = more binding, comparable within an allelic series) | binding signal (SIX6 [6]): 10.3 upbm affinity estimate (log intensity, higher = more binding, comparable within an allelic series) | binding signal (SIX6 [8]): 10.4 upbm affinity estimate (log intensity, higher = more binding, comparable within an allelic series) | binding signal (SIX6 [5]): 10.1 upbm affinity estimate (log intensity, higher = more binding, comparable within an allelic series) | binding signal (SIX6 [9]): 10.1 upbm affinity estimate (log intensity, higher = more binding, comparable within an allelic series) | binding signal (SIX6 [10]): 10.1 upbm affinity estimate (log intensity, higher = more binding, comparable within an allelic series)

GACGATCC
binding signal (SIX6 [3]): 9.26 upbm affinity estimate (log intensity, higher = more binding, comparable within an allelic series)

CGGATCGC
binding signal (SIX6 [3]): 9.17 upbm affinity estimate (log intensity, higher = more binding, comparable within an allelic series)

CAGGGATC
binding signal (SIX6 [3]): 9.11 upbm affinity estimate (log intensity, higher = more binding, comparable within an allelic series)

GGGGATCA
binding signal (SIX6 [3]): 9.12 upbm affinity estimate (log intensity, higher = more binding, comparable within an allelic series)

GCGGATCC
binding signal (SIX6 [3]): 9.05 upbm affinity estimate (log intensity, higher = more binding, comparable within an allelic series)

ACCGATCG
binding signal (SIX6 [3]): 9.18 upbm affinity estimate (log intensity, higher = more binding, comparable within an allelic series)

CGATACCG
binding signal (SIX6 [3]): 9.14 upbm affinity estimate (log intensity, higher = more binding, comparable within an allelic series)

CCGGATCC
binding signal (SIX6 [3]): 9.14 upbm affinity estimate (log intensity, higher = more binding, comparable within an allelic series)

GCGATACC
binding signal (SIX6 [4]): 11 upbm affinity estimate (log intensity, higher = more binding, comparable within an allelic series) | binding signal (SIX6 [3]): 9.27 upbm affinity estimate (log intensity, higher = more binding, comparable within an allelic series) | binding signal (SIX6 [11]): 10.3 upbm affinity estimate (log intensity, higher = more binding, comparable within an allelic series) | binding signal (SIX6 [8]): 11.1 upbm affinity estimate (log intensity, higher = more binding, comparable within an allelic series)

GGATCCAC
binding signal (SIX6 [3]): 9.18 upbm affinity estimate (log intensity, higher = more binding, comparable within an allelic series)

CGGGTATC
binding signal (SIX6 [3]): 9.28 upbm affinity estimate (log intensity, higher = more binding, comparable within an allelic series) | binding signal (SIX6 [8]): 11.1 upbm affinity estimate (log intensity, higher = more binding, comparable within an allelic series)

CCGATTTA
binding signal (VENTX): 9.97 upbm affinity estimate (log intensity, higher = more binding, comparable within an allelic series)

CCGATACC
binding signal (SIX6 [3]): 9.05 upbm affinity estimate (log intensity, higher = more binding, comparable within an allelic series) | binding signal (SIX6 [11]): 10 upbm affinity estimate (log intensity, higher = more binding, comparable within an allelic series)

CGTGATCC
binding signal (SIX6 [3]): 9.16 upbm affinity estimate (log intensity, higher = more binding, comparable within an allelic series)

GGATCGGA
binding signal (SIX6 [3]): 9.23 upbm affinity estimate (log intensity, higher = more binding, comparable within an allelic series)

CGTGTAAA
binding signal (PAX4): 10.4 upbm affinity estimate (log intensity, higher = more binding, comparable within an allelic series)

CCTGGATC
binding signal (SIX6 [3]): 9.18 upbm affinity estimate (log intensity, higher = more binding, comparable within an allelic series)

AGATCCGC
binding signal (SIX6 [3]): 9.23 upbm affinity estimate (log intensity, higher = more binding, comparable within an allelic series)

GATACGCC
binding signal (SIX6 [3]): 9.27 upbm affinity estimate (log intensity, higher = more binding, comparable within an allelic series)

AATCGATT
binding signal (VENTX): 10.7 upbm affinity estimate (log intensity, higher = more binding, comparable within an allelic series) | binding signal (HOXB6 [12]): 9.7 upbm affinity estimate (log intensity, higher = more binding, comparable within an allelic series) | binding signal (HOXA4): 12 upbm affinity estimate (log intensity, higher = more binding, comparable within an allelic series) | binding signal (HOXB6 [13]): 11 upbm affinity estimate (log intensity, higher = more binding, comparable within an allelic series)

CCCCTATC
binding signal (SIX6 [3]): 9.29 upbm affinity estimate (log intensity, higher = more binding, comparable within an allelic series)
